Source: PubChem BioAssay (NCATS)
Inconclusive results are not listed. Activity calls are given as the source filed them. The call rests on the fitted dose curve; in most records, active means well fitted cell-killing curve with a large enough effect; inconclusive means small, poorly fitted or top-dose-only effect, or effect the other way; inactive means flat fitted curve, though single readings scatter. Where a SMILES comes first, the peptide text is derived from it. [ ]: non-standard residue; d: D form. ξ: configuration not given here. ξPhe(βξ-Me) = CC(c1ccccc1)C(N)C(=O)O; GABA = NCCCC(=O)O

Test system: Tov-21-G
Assay: Primary qHTS to identify gynecologic anti-cancer compounds using libraries of approved drugs and bioactive compounds (AID 1345084); further: nearly all actives have a fitted effect of over 55% in size
Conditions: Gynecologic cancer cell panel viability, ATPlite luminescence, 48 h; series mostly up to 57.5 µM; activity change, negative = cytotoxicity: at the top concentration
Summary of the method: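 Cell viability after 48 h drug treatment, ATPlite luminescence readout; five doses.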
On the % scale 0 is the no-effect control and ±100 the full control effect.

| SMILES | activity change, negative = cytotoxicity |
| --- | --- |
| CC(C)C(=O)O[C@@H]1[C@@H](O)[C@@H](O[C@H]2O[C@H](CO)[C@@H](O)[C@H](O)[C@H]2O)O[C@H](CO)[C@H]1O | 9.4% [at 25.3 µM] (inactive) |
| C=C(C(=O)O)[C@@H]1CC=C2CCC[C@H](C)[C@@]2(C)C1 | 3.57% (inactive) |
| CC1(C)CC[C@]2(C(=O)O)CC[C@]3(C)C(=CCC4[C@@]5(C)CCC(O[C@@H]6OC[C@H](O)[C@H](O)[C@H]6O[C@@H]6O[C@H](CO)[C@@H](O)[C@H](O)[C@H]6O)[C@@](C)(CO)C5CC[C@]43C)[C@@H]2C1 (some centres not stated) | -1.21% [at 25.3 µM] (inactive) |
| CNc1nc(Nc2cnn([C@H]3CCN(C4COC4)C[C@@H]3F)c2Cl)ncc1C(F)(F)F | -0.892% (inactive) |
| CCCCNC(=O)[C@@H]1Cc2ccccc2N1C(=O)[C@@H](N)CC | 3.39% (inactive) |
| Cc1coc2c1CC1OC1(C)CCC1OC1(C)C2 (configuration not stated) | -0.161% (inactive) |
| COC(=O)C1C(CC(C)=O)C=CC(O)C12Oc1cc(C)cc(O)c1C2=O (configuration not stated) | -3.46% [at 38.5 µM] (inactive) |
| CCOC(=O)[C@H]1O[C@@H]1C(=O)N[C@@H](CC(C)C)C(=O)NCCC(C)C | -3.08% (inactive) |
| C=C1CCC2C(C)(C)C(O)CCC2(C)C1CCC(C)CCOC(=O)CCC(=O)O (configuration not stated) | 4.97% [at 25.3 µM] (inactive) |
| CC1CCC2(C(=O)OC3OC(CO)C(O)C(O)C3O)CCC3(C(=O)O)C(=CCC4C5(C)CCC(OC6OC(C)C(O)C(O)C6O)C(C)(C)C5CCC43C)C2C1C (configuration not stated) | 1.74% [at 25.3 µM] (inactive) |
| COC1CC(=O)C23C(=O)NC(CC(C)C)C2C(C)C(C)=CC3/C=C(\C)CCC1O (configuration not stated) | 0.579% [at 25.3 µM] (inactive) |
| C[C@@H]1O[C@@H](O[C@H]2[C@H](OC(=O)[C@]34CCC(C)(C)C[C@H]3C3=CCC5[C@@]6(C)C[C@H](O)[C@H](O[C@@H]7O[C@H](CO[C@@H]8OC[C@H](O)[C@H](O)[C@H]8O)[C@@H](O)[C@H](O)[C@H]7O)C(C)(C)C6CC[C@@]5(C)[C@]3(C)C[C@H]4O)OC[C@@H](O)[C@@H]2O)[C@H](O)[C@H](O[C@@H]2OC[C@](O)(CO)[C@H]2O)[C@H]1O[C@@H]1OC[C@H](O)[C@H](O[C@@H]2OC[C@@H](O)[C@H](O)[C@H]2O)[C@H]1O (some centres not stated) | -3.09% [at 6.55 µM] (inactive) |
| COc1cc(C)c(C(=O)O[C@H]2[C@@H](O)[C@H](n3ccc(=O)[nH]c3=O)O[C@@H]2CO)c(OC)c1 | -0.313% [at 25.3 µM] (inactive) |
| CC(C)CC1NC(=O)C(C(C)c2ccccc2)NC(=O)C(C(C)C)NC(=O)C(C)NC(=O)CCCNC(=O)C(Cc2c[nH]c3ccccc23)NC(=O)C(C)NC1=O (stereo not drawn) (cyclo([GABA]AV[ξPhe(βξ-Me)]LAW); configuration not given here) | 13.5% [at 25.3 µM] (inactive) |
| COc1cc(N2CCC(O)CC2)ccc1Nc1cc(Nc2ccccc2S(=O)(=O)C(C)C)c2cc[nH]c2n1 | -3.84% [at 38.5 µM] (inactive) |
| OC[C@H]1O[C@@H](n2cnc3c2NC=NC[C@H]3O)C[C@@H]1O | -0.0244% (inactive) |
| CC1(C)C[C@H]2C3=CCC4[C@@]5(C)CC[C@H](O[C@H]6O[C@H](C(=O)O)[C@@H](O)[C@H](O)[C@H]6O[C@H]6O[C@H](CO)[C@@H](O)[C@H](O)[C@H]6O[C@@H]6O[C@H](CO)[C@@H](O)[C@H](O)[C@H]6O)[C@](C)(CO)C5CC[C@@]4(C)[C@]3(C)CC[C@@]2(C)[C@H](O[C@@H]2OC[C@H](O)[C@H](OC3O[C@H](CO)[C@@H](O)[C@H](O)[C@H]3O)[C@H]2O)[C@@H]1O (some centres not stated) | 3.65% [at 6.55 µM] (inactive) |
| C[C@@H]1O[C@@H](O[C@H]2[C@H](OC(=O)[C@]34CCC(C)(C)C[C@H]3C3=CCC5[C@@]6(C)C[C@H](O)[C@H](O[C@@H]7O[C@H](CO)[C@@H](O[C@@H]8O[C@H](CO)[C@@H](O)[C@H](O)[C@H]8O)[C@H](O)[C@H]7O)[C@@](C)(CO)C6[C@H](O)C[C@@]5(C)[C@]3(C)C[C@H]4O)OC[C@H](O)[C@@H]2O)[C@H](O)[C@H](O)[C@H]1O[C@@H]1OC[C@@H](O)[C@H](O[C@@H]2OC[C@](O)(CO)[C@H]2O)[C@H]1O (some centres not stated) | 2.26% [at 6.55 µM] (inactive) |
| C[C@@H]1O[C@@H](OC[C@H]2O[C@@H](OCC3CCC4CC3C4(C)C)[C@H](O)[C@@H](O)[C@@H]2O)[C@H](O)[C@H](O)[C@H]1O (some centres not stated) | 11.7% [at 25.3 µM] (inactive) |
| CC(C)=CCC/C(C)=C/CC/C(C)=C/CC[C@]1(C)CCc2cc(O)cc(C)c2O1 | 10.7% [at 25.3 µM] (inactive) |
| CC(=O)N1c2ccccc2C2(O)CC3C(=O)NC(CC(C)C)C(=O)N3C12 (configuration not stated) | 0.341% [at 38.5 µM] (inactive) |
| CCCCS(=O)(=O)Nc1ncnc(OCCOc2ncc(Br)cn2)c1-c1ccc(Br)cc1 | 3.51% (inactive) |
